Bioassay records from PubChem BioAssay.
CYP2C19 act: activators of human cytochrome P450 2C19 | 96,000 tested, under 10 active | P33261 | recombinant CYP2C19, luciferin-H EGE luminescence; active compounds read high; 0 = fully inhibited enzyme, 1 = untreated enzyme | AID 1025 | activation factor at 5 µM;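 active = activation factor of at least 2 at 5 µM in the primary screen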;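 also: 0 = wells with 2.5 mM tranylcypromine and 1 = vehicle-only wells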
CYP2C9 inhib: human CYP2C9 inhibition. AID 777. CYP2C9 Supersomes, luciferin-H conversion, luminescence. 96,000 tested, 20% active. P11712. inhibition, % at 5 µM;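 active = blocking of liver enzyme CYP2C9 beyond about 50% at 5 µM, limit read from the data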
Target sequence (P11712 whole entry, looked up): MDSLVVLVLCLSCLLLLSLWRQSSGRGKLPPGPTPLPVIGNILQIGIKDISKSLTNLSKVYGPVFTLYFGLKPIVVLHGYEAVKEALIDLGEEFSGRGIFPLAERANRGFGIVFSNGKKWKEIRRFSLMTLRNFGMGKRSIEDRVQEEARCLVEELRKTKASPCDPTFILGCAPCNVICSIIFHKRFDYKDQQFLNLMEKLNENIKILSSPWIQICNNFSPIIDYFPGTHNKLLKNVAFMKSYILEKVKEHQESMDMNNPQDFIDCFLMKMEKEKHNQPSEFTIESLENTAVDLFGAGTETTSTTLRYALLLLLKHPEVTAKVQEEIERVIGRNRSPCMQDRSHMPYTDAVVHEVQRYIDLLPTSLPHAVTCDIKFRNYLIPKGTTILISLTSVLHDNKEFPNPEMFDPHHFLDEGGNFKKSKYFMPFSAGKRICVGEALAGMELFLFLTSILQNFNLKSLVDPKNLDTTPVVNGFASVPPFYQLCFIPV
CYP2C19 inhib: blocks human cytochrome P450 2C19; CYP2C19 Supersomes, luciferin-H EGE luminescence, 30 min; AID 778; inhibition, % at 5 µM; 96,000 tested, 21% active;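 active = CYP2C19 inhibition above a set limit at 5 µM in the primary screen, cut at about 50% in these data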;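 also: plate controls were negative control wells for no effect and 2.5 mM tranylcypromine positive control for full effect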
CYP2C9 activ: activators of human CYP2C9. AID 1024. recombinant CYP2C9, luciferin-H conversion, luminescence; active compounds read high; factor 1 = untreated enzyme, 0 = blocked. activation factor at 5 µM. 96,000 tested, 1.4% active. P11712;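 active = activation factor of 2 or more for CYP2C9 at a 5 µM dose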;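 also: 0 = sulfaphenazole-blocked wells and 1 = vehicle-only wells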
MRP1 act: activates MRP-1. H69AR cells + doxorubicin, viability rescue, CellTiter-Glo. viability increase, % at 10 µM. 140,000 tested, 0.61% active;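 active = viability gain under doxorubicin at or above a set limit, the compound median plus 3 SD, cut at about 4.7% in these data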;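 also: MRP-1 overexpressing cells given doxorubicin 25 µM after compound pretreatment; 18-22 h compound pretreatment then 72 h with doxorubicin before readout; 0% = doxorubicin-only wells and 100% = vehicle-treated cells without doxorubicin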
MRP reversal: reverses drug resistance mediated by MRP. 85,000 tested, 0.04% active. H69AR cells + 2 uM doxorubicin, CellTiter-Glo, 72 h. differential viability (reversal), % at 10 µM. AID 602;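 active = viability drop by adding the cancer drug above about 55%, with treated viability meeting a 40% cutoff, limit read from the data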;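 also: viability without doxorubicin minus viability with 2 µM doxorubicin for each compound; larger differential means the compound sensitizes cells more to doxorubicin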
Numbers without * were called inactive; / = no result shown. Shown are actives, neighbours in structure and some others; about 21% of the full set was active somewhere.

SMILES	CYP2C19 act	CYP2C9 inhib	CYP2C19 inhib	CYP2C9 activ	MRP1 act	MRP reversal
Cc1ccccc1CS(=O)(=O)CCC(=O)N1CCN(c2ccc(N3CCOCC3)nn2)CC1	1.1	-10	-8	1.1	-1	18
O=C(OCC(=O)N1c2ccccc2Sc2ccccc21)C1CC(=O)N(Cc2ccco2)C1 (configuration not stated)	0.3	89*	70*	0.1	-3	11
O=C(Cc1c(F)cccc1Cl)c1ccc(O)cc1O	0.7	16	28	0.8	-1	-10
CC1Cc2ccccc2N1CC(=O)NC(c1ccccc1)c1ccccc1 (configuration not stated)	/	/	/	/	-3	/
CCOC(=O)C1=CN(c2cccc(F)c2)C=C(C(=O)OCC)C1c1cc(OC)c(O)c([N+](=O)[O-])c1	1.2	57*	-16	0.4	-2	/
CCOC(=O)Oc1ccc2c(=O)c(Oc3cccc(C)c3)coc2c1	1.1	-82	-8	1.8	-3	/
COc1ccccc1N1CCN(C(=O)Nc2cccc(Cl)c2)CC1	0.7	-18	33	1.2	1	15
COc1cccc(CNC(=O)C(=O)NCC2CCCO2)c1 (configuration not stated)	/	/	/	/	-1	4
CS(=O)(=O)N(CC(=O)NCc1ccco1)Cc1ccc(Cl)cc1	0.4	34	58*	0.7	-3	-5
O=C(NNC(=O)c1cccnc1SCc1cccc([N+](=O)[O-])c1)c1ccccn1	/	/	/	/	-2	/
C#CCSc1nnc(CSc2nc3ccccc3s2)n1-c1ccccc1	0.1	99*	85*	0	-4	-6
O=C(c1cc(-c2ccccn2)nc2c(Cl)cccc12)N1CCN(S(=O)(=O)c2ccccc2)CC1	/	/	/	/	-1	/
CCOc1ccc(S(=O)(=O)N2CCN(C(=O)c3cccn3C)CC2)cc1	0.4	22	64*	0.8	-1	2
COc1ccc(OC)c(NC(=O)C(=O)NCc2ccncc2)c1	/	/	/	/	0	/
Cc1ccc2nc(/C(C#N)=C\c3cc(C)n(-c4cccc([N+](=O)[O-])c4)c3C)[nH]c2c1	0.5	84*	48	0.2	-4	-2
O=C(CCSc1ccccc1)NCCSCc1ccco1	/	/	/	/	-3	/
CCSc1nc(C2CC2)cc(-c2cccs2)c1C#N	0.3	41	68*	0.6	-1	-10
CCOC(=O)c1nnn(-c2nonc2N)c1CNC(C)C	0.5	11	49	0.9	-1	8
CCn1cc(C(=O)NCc2ccccc2)c(=O)c2cc(F)c(N3CCN(C(=O)c4ccco4)CC3)cc21	0.5	64*	53*	0.4	-2	-9
CSc1nc2ccc(NS(=O)(=O)c3c(Cl)cccc3Cl)cc2s1	/	/	/	/	-3	/
O=C(CSc1nc2ccccc2c(=O)n1-c1cccc(C(F)(F)F)c1)NC1CC1	0.5	32	51*	0.7	-3	6
CCCSc1nc(N)nc(-c2cccs2)c1C#N	0.6	73*	40	0.3	0	/
O=C(NCc1ccco1)c1cnn2c(C(F)F)cc(-c3ccccc3)nc12	1	58*	1	0.4	-1	-16
Cc1cc(C(F)(F)F)n(-c2nc(C(=O)Nc3ccccc3Oc3ccccc3)cs2)n1	0.9	41	5	0.6	0	/
O=C(COc1ccccc1)NCc1cccs1	0.4	22	58*	0.8	-2	-2
SMILES	CYP2C19 act	CYP2C9 inhib	CYP2C19 inhib	CYP2C9 activ	MRP1 act	MRP reversal
COc1ccc(Oc2nc(-c3ccccc3)ncc2S(=O)(=O)c2ccccc2)cc1	0.9	8	7	0.9	-2	/
O=C(CSc1nnc(-c2cccc(Cl)c2)o1)Nc1ccc2c(c1)OCCO2	/	/	/	/	0	2
CCOC(=O)C1=C(c2ccccc2)OC(N)=C(C#N)C1c1cccs1 (configuration not stated)	0.9	12	6	0.9	-2	/
COc1ccc(-c2cc(OC)c3c(C)oc(C)c3c(=O)c2)cc1OC	0.2	99*	85*	0	-4	-6
CCOc1ncccc1C(=O)OCCN1C(=O)c2ccccc2C1=O	0.4	15	59*	0.9	-2	-1
CC(=O)NC1CC2CCCC(C1)N2S(=O)(=O)c1ccccc1 (configuration not stated)	0.5	-43	50*	1.4	-1	16
COc1ccc(C(=O)CSc2nc3cccnc3n2C)cc1	/	/	/	/	2	10
CCn1ncc(Br)c1C(=O)Nc1ccc(C(=O)OC(C)C)cc1	0.9	8	7	0.9	3	14
CCOc1ccc(-c2[nH]ncc2-c2csc(C)n2)c(O)c1	/	/	/	/	-1	/
CCOc1ccc(-n2nc3c(SCCN4CCCC4)nnc(C)c3c2C)cc1	/	/	/	/	-4	/
Clc1ccc(C(c2nnnn2C2CCCC2)N2CCN(c3nc4ccccc4s3)CC2)cc1 (configuration not stated)	/	/	/	/	/	-24
c1ccc2c(c1)Nc1nccnc1S2	/	/	/	/	5.1*	/
O=C(Nc1ccc(N2CCCCC2)c(Cl)c1)c1ccc(N2CCOCC2)c([N+](=O)[O-])c1	0.5	42	52*	0.6	-5	/
Cc1ccc(C(=O)N/C(=C/c2cccnc2)C(=O)NCc2ccco2)cc1	/	/	/	/	2	/
Cc1cccc(C)c1Nc1nnc(SCC(=O)NC(=O)c2cccn2C)s1	/	/	/	/	-1	/
O=C(Nc1ccccc1)C1=C(N2CCOCC2)/C(=C/c2cccnc2)CC1	0.1	67*	87*	0.3	-1	12
O=C(CCCCCn1c(=O)[nH]c2ccccc2c1=O)NCCCN1CCN(c2ccccc2F)CC1	0.7	44	33	0.6	-1	11
CN(Cc1ccccc1)S(=O)(=O)c1ccc(S(=O)(=O)N(Cc2ccc(F)cc2)C2CCCC2)cc1	1.1	58*	-6	0.4	-3	-10
Cc1[nH]c2ccc(-c3n[nH]c(=S)n3C)cc2c1C	0.6	37	42	0.6	0	28
O=C(CSc1nnc(CNC(=O)c2cccs2)o1)Nc1ccc2c(c1)OCO2	0.8	49	16	0.5	-3	-4
CC(C)(C)c1ccc(C(=O)NNC(=O)Cc2cccc3ccccc23)cc1	0.8	58*	17	0.4	-1	47
Cc1cccc(NC(=O)COc2nsnc2N2CCOCC2)c1	0.4	17	56*	0.8	-1	-2
O=CN1CC(=O)N(c2ccccc2)c2c([nH]c3ccccc23)C1	0.2	28	79*	0.7	-1	-13
Clc1ccccc1Cn1nnc2c(Nc3ccccc3)ncnc21	0.9	-22	8	1.2	4.7*	/
